Results published in PubChem BioAssay.
The source made the active and inactive calls.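 The calls were made as follows: active = at least 20% inhibition of 6-phosphogluconate dehydrogenase activity; inactive = the rest.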

These molecules were tested against 6-phosphogluconate dehydrogenase, decarboxylating (Homo sapiens) (UniProt P52209) (assay: inhibition of human phosphogluconate dehydrogenase – biochemical, recombinant enzyme, NADPH absorbance, primary screen (AID 1159550)). Conditions: recombinant 6PGD, NADPH absorbance 341 nm; at 10 µM; active compounds read high.
6-phosphogluconate dehydrogenase, decarboxylating (Homo sapiens), sequence (P52209 whole entry, looked up): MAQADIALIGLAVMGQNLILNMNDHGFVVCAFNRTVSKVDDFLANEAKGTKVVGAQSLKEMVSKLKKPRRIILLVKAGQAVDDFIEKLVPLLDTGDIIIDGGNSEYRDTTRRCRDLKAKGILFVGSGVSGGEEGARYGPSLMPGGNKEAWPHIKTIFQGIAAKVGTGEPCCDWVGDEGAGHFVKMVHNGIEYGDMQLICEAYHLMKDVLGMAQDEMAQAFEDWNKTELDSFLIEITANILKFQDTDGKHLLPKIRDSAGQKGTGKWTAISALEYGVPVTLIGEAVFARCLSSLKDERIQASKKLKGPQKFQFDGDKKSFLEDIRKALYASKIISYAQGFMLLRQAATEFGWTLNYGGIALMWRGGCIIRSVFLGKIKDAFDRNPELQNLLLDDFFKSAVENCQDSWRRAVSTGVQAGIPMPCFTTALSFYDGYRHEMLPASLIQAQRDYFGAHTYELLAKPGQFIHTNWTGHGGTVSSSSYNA

inhibition, inactive:
CC(=O)OC1CCC2(O)CC1(C)CCC1C2CC1(C)C (centres undefined) 15.6%
CC1CCC(C(C)C)C(OC(=O)c2ccccc2)C1 (centres undefined) 3.54%
COC(=O)C[C@H]1C(C)(C)[C@@H](OC(C)=O)[C@@H]2CC3C4CC(=O)O[C@@H](c5ccoc5)[C@]4(C)CCC3[C@@]1(C)C2=O (some centres undefined) 7.27%
CC(C)CCC[C@@H](C)[C@H]1CC[C@H]2C3=CC[C@H]4C[C@@H](O)CC[C@]4(C)[C@H]3CC[C@]12C 4.86%
O=c1cccc2cc(O)c(O)c(O)c2c1O 16.8%
CC(=O)OC1CC2C(C)(C)C(=O)CCC2(C)C2CCC3(C)C(c4ccoc4)OC(=O)C4OC43C12C (centres undefined) 11.7%
CC1(C)[C@@H](O)CC[C@]2(C)[C@H]3C(=O)C=C4[C@H]5C[C@@](C)(C(=O)O)CC[C@]5(C)CC[C@@]4(C)[C@]3(C)CC[C@@H]12 -38.1%
COc1cc(OC)c2c(=O)c(OC)c(-c3ccc(OC)c(OC)c3)oc2c1 1.73%
CCC(=O)OC1[C@@H]2CC3=C4CC(=O)O[C@@H](c5ccoc5)[C@]4(C)CCC3[C@@](C)(C2=O)[C@@H](CC(=O)OC)C1(C)C (some centres undefined) -1.17%
O=C(NCO)c1cccnc1 -8.21%
CC(=O)O[C@@H]1c2c(ccc3ccc(=O)oc23)OC(C)(C)[C@@H]1OC(=O)CC(C)C -10.5%
CC(C)c1c(O)ccc2c1CC[C@H]1C(C)(C)CCC[C@]21C -7.32%
C=C1CCC2C(CC2(C)C)C(=C)CC/C1=N/O (centres undefined) 16.7%
CC1(C)C(=O)C=C[C@@]2(C)C1C=C[C@]1(C)C2CC[C@@]2(C)[C@H](c3ccoc3)OC(=O)C3OC321 (some centres undefined) -14.8%
COc1cc(O)c2c(=O)c(O)c(-c3ccc(O)c(O)c3)oc2c1 4.95%
CC(=O)NC(Cc1c[nH]c2ccccc12)C(=O)O (centres undefined) -6.76%
O=C1C=C(O)c2ccccc2C1=O 5.16%
COc1c(-c2ccccc2)oc2c(ccc3occc32)c1=O -3.15%
COc1cc2ccc(=O)oc2c(O)c1O 13.8%
C=C(C)CCCC(C)CCOC(C)=O (centres undefined) 8.09%
C/C(=C\CO)CCC[C@H](C)CCC[C@H](C)CCCC(C)C 5.74%
N[C@@H](CSCSC[C@H](N)C(=O)O)C(=O)O 6.1%
C[C@@H]1O[C@@H](Oc2c(-c3ccc(O)c(O)c3)oc3cc(O)cc(O)c3c2=O)[C@H](O)[C@H](O)[C@H]1O -14.2%
C[C@H]1C(=O)CC[C@@H]2[C@]1(C)CC[C@H]1[C@@]2(C)CC[C@@]2(C)[C@@H]3CC(C)(C)CC[C@]3(C)CC[C@]12C 7.58%
COc1ccc(-c2coc3cc(OC)cc(OC)c3c2=O)cc1 4.5%
COc1ccc(-c2cc(=O)c3cc(OC)ccc3o2)cc1 -2.36%
COc1cc(C)c(C(=O)O)c(O)c1 -0.391%
CC(C)=CCC/C(C)=C\CO 6.7%
C=C1[C@@H]([C@@]2(C)C=CC(=O)C(C)(C)[C@@H]2CC(=O)OC)CC[C@@]2(C)C(c3ccoc3)OC(=O)[C@H]3O[C@]132 (some centres undefined) 0.696%
CCC(C)C(=O)OC1[C@@H]2CC3=C4CC(=O)O[C@@H](c5ccoc5)[C@]4(C)CCC3[C@@](C)(C2=O)[C@@H](CC(=O)OC)C1(C)C (some centres undefined) 6.33%
COC(=O)C[C@H]1C(C)(C)C2(O)OC34CC2C(=O)[C@]1(C)C3CC[C@]1(C)C4=CC(=O)O[C@H]1c1ccoc1 (some centres undefined) 4.12%
CC1(C)C[C@@H]2C(=O)CC[C@H]3O[C@]3(C)CC[C@H]21 14.4%
CN1CCCC1c1cccnc1 (centres undefined) 17.4%
C[C@@H]([C@H]1OC(C)(C)[C@@H](O)[C@H]1O)[C@@H]1CC[C@]2(C)C3=CC[C@H]4C(C)(C)C(=O)CC[C@]4(C)[C@H]3CC[C@@]12C 4.2%
CCOC(=O)c1c(C)cc(OC)cc1O 13.5%
CC(C)c1c(O)ccc2c1CCC1[C@@](C)(C=O)CCC[C@]21C (some centres undefined) -10.2%
N[C@@H](CCC(=O)N[C@@H](CSC(CC(=O)O)C(=O)O)C(=O)NCC(=O)O)C(=O)O (some centres undefined) 6.35%
CC(C)[C@@H](C)/C=C/[C@@H](C)[C@H]1CC[C@H]2C3=CC=C4C[C@@H](O)CC[C@]4(C)[C@H]3CC[C@]12C -7.51%
Cc1cc(=O)c2c(O)cc(O)c(C)c2o1 9.08%
